# Values joined by “and” are separate entries in the source; they are usually repeats but may differ in a detail not shown here. Equal entries are not always repeated. Results filed as inconclusive are left out. Unmarked numbers belong to inactive results. Calls come from the whole dose curve; as a rule, active = well fitted activation curve with a large enough effect in the signal ratio; inconclusive = small, poorly fitted or top-dose-only effect, or a change in a side signal; inactive = flat fitted curve, though single readings scatter; the % refers to the signal ratio.
# Assay: qHTS assay for small molecule activators of the nuclear factor-kappa B (NF-kB) signaling pathway (AID 651749); note: series mostly up to about 77 µM; % of control where 0% means no effect
# Settings: NF-kB-bla ME-180 cells, beta-lactamase FRET ratio, 16 h; stronger effect = higher value
# Outline: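 FRET-based beta-lactamase detection in ME-180 cells reports NF-kB response-element-driven transcription following overnight (16 hr) compound treatment.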
row,SMILES,activation
1,Oc1ccc2cc(SSc3ccc4cc(O)ccc4c3)ccc2c1,0.682%
2,C=C(C)c1ccccc1,1.11%
3,Cc1ccc(S(=O)(=O)Oc2ccc(N=Nc3ccc(-c4ccc(N=Nc5c(O)ccc6cc(S(=O)(=O)O)cc(S(=O)(=O)O)c56)c(C)c4)cc3C)cc2)cc1,-0.0057%
4,ClC1=C(Cl)C(Cl)(Cl)C(Cl)=C1Cl,-0.183% and -0.468%
5,C/C=C1\C(=O)C[C@H]2[C@@H]3CCC4=CC(=O)CC[C@]4(C)[C@H]3CC[C@]12C,-4.79%
6,O=C1OC(O)C(C(Cl)Cl)=C1Cl (stereo not given),-0.496%
7,CNc1ccc(O)cc1,-0.994%
8,CC(=O)Nc1ccc(C(=O)CCl)cc1,-3.62%
9,O=C=Nc1ccc(Cc2ccc(N=C=O)cc2)cc1,0.0924%
10,O=Cc1ccc(Cl)c(Cl)c1,-0.954%

# Reference: PubChem BioAssay (NCATS)
